# Inconclusive results are not listed. Entries that show only a call come without a potency. The source made the active and inactive calls. The call rests on the fitted dose curve.
# Assay: Primary qHTS for Huh7 cytotoxicity: counterscreen for inhibitors of MERS-S pseudotyped particle cell entry (AID 1479147)
# Details: cell viability read-out; series mostly up to 57.1 µM
row,Structure (SMILES),Potency
1,CC[N+](CC)(CCNC(=O)C(=O)NCC[N+](CC)(CC)Cc1ccccc1Cl)Cc1ccccc1Cl,inactive
2,CC(=O)Nc1c(I)cc(I)c(C(=O)O)c1I,inactive
3,CCOc1ccc(NC(=O)CC(C)O)cc1 (stereo not given),inactive
4,C/C(=N\O)[C@@H](C)NCC(C)(C)CN[C@H](C)/C(C)=N/O,inactive
5,CCCc1ccc(OCC(=O)N2CCN(C(=O)COc3ccc(CCC)cc3OC)CC2)c(OC)c1,inactive
6,CC(=O)N(CC(O)CO)c1c(I)c(C(=O)NCCO)c(I)c(C(=O)NCC(O)CO)c1I (stereo not given),inactive
7,Nc1ccc(S(=O)(=O)NC(=O)c2ccccc2)cc1,inactive
8,CO[C@@]1(NC(=O)C(C(=O)O)c2ccc(O)cc2)C(=O)N2C(C(=O)O)=C(CSc3nnnn3C)CO[C@@H]21 (stereo not given in full),inactive
9,Clc1cccc(C(c2ccc3nc[nH]c3c2)n2ccnc2)c1 (stereo not given),inactive
10,Cc1ncc(CO)c(CO)c1O,inactive
11,CC(=O)OCC(=O)[C@@]1(O)CC[C@H]2[C@@H]3CCC4=CC(=O)CC[C@]4(C)[C@H]3C(=O)C[C@@]21C,inactive
12,CCn1cc(C(=O)O)c(=O)c2cc(F)c(N3CCNC(C)C3)c(F)c21 (stereo not given),inactive
13,O=C(COCCOCCOCC(=O)Nc1c(I)cc(I)c(C(=O)O)c1I)Nc1c(I)cc(I)c(C(=O)O)c1I,inactive
14,C[N+](C)(C)CCOC(N)=O,inactive
15,CC(C)Cn1cnc2c(N)nc3ccccc3c21,inactive
16,Nc1nc(/C(=C/CC(=O)O)C(=O)N[C@@H]2C(=O)N3C(C(=O)O)=CCS[C@H]23)cs1,inactive
17,O=c1oc2ccccc2c(O)c1Cc1c(O)c2ccccc2oc1=O,inactive
18,CC(=O)CC(c1ccc([N+](=O)[O-])cc1)c1c(O)c2ccccc2oc1=O (stereo not given),inactive
19,CC(=O)[C@@]1(O)CC[C@H]2[C@@H]3C[C@H](C)C4=CC(=O)C=C[C@]4(C)[C@@]3(F)[C@@H](O)C[C@@]21C,inactive

row,Structure (SMILES),Potency
1,N[C@@H](Cc1cc(I)c(Oc2ccc(O)c(I)c2)c(I)c1)C(=O)O,inactive
2,C[C@](O)(CS(=O)(=O)c1ccc(F)cc1)C(=O)Nc1ccc(C#N)c(C(F)(F)F)c1,inactive
3,CC1(C)O[C@@H]2C[C@H]3[C@@H]4CCC5=CC(=O)C=C[C@]5(C)[C@@H]4[C@@H](O)C[C@]3(C)[C@]2(C(=O)CO)O1,inactive
4,CN(C)CCN(Cc1ccsc1)c1ccccn1,inactive
5,CCOC(=O)[C@H](CCc1ccccc1)N[C@H]1CCCN2CCC[C@@H](C(=O)O)N2C1=O,inactive
6,CC(C)=CCC/C(C)=C/CO,inactive
7,CCCCCCCCCCCCOCCO,inactive
8,COCCOC(=O)C1=C(C)NC(C)=C(C(=O)OC(C)C)C1c1cccc([N+](=O)[O-])c1 (stereo not given),inactive
9,CCN(CC)CCNC(=O)c1ccc(N)cc1,inactive
10,NC(N)=NC(=O)Cc1c(Cl)cccc1Cl,inactive
11,Nc1ccn([C@@H]2CS[C@H](CO)O2)c(=O)n1,inactive
12,O=S(=O)(O)c1ccc2nc(-c3ccccc3)[nH]c2c1,inactive
13,C[N+]1(C)CCCC(OC(=O)C(O)(c2ccccc2)c2ccccc2)C1 (stereo not given),inactive
14,CN=C(NC#N)NCCSCc1nc[nH]c1C,inactive
15,CCc1cc(C(N)=S)ccn1,inactive
16,Nc1ccc(S(=O)(=O)Nc2ccccn2)cc1,inactive
17,CC(CSC(=O)c1ccccc1)C(=O)N1C[C@@H](Sc2ccccc2)C[C@H]1C(=O)O (stereo not given in full),inactive
18,COc1ccc(NS(=O)(=O)c2ccc(N)cc2)nn1,inactive
19,Cc1oc(=O)oc1CN1CCN(c2cc3c(cc2F)c(=O)c(C(=O)O)c2n3C(C)S2)CC1 (stereo not given),inactive

# Assay: Primary qHTS for inhibitors of MERS-S pseudo-typed particle cell entry (AID 1479149); further: nearly all actives have a fitted effect of over 60% in size
# Details: MERS-S pseudotyped particle entry, luciferase; series mostly up to 57.1 µM
row,Structure (SMILES),Potency
1,CC[N+](CC)(CCNC(=O)C(=O)NCC[N+](CC)(CC)Cc1ccccc1Cl)Cc1ccccc1Cl,inactive
2,CCOc1ccc(NC(=O)CC(C)O)cc1 (stereo not given),inactive
3,C/C(=N\O)[C@@H](C)NCC(C)(C)CN[C@H](C)/C(C)=N/O,inactive
4,CC(=O)N(CC(O)CO)c1c(I)c(C(=O)NCCO)c(I)c(C(=O)NCC(O)CO)c1I (stereo not given),inactive
5,Nc1ccc(S(=O)(=O)NC(=O)c2ccccc2)cc1,inactive
6,Clc1cccc(C(c2ccc3nc[nH]c3c2)n2ccnc2)c1 (stereo not given),inactive
7,Cc1ncc(CO)c(CO)c1O,inactive
8,CC(=O)OCC(=O)[C@@]1(O)CC[C@H]2[C@@H]3CCC4=CC(=O)CC[C@]4(C)[C@H]3C(=O)C[C@@]21C,inactive
9,O=C(COCCOCCOCC(=O)Nc1c(I)cc(I)c(C(=O)O)c1I)Nc1c(I)cc(I)c(C(=O)O)c1I,inactive
10,C[N+](C)(C)CCOC(N)=O,inactive
11,CC(C)Cn1cnc2c(N)nc3ccccc3c21,inactive
12,Nc1nc(/C(=C/CC(=O)O)C(=O)N[C@@H]2C(=O)N3C(C(=O)O)=CCS[C@H]23)cs1,inactive
13,O=c1oc2ccccc2c(O)c1Cc1c(O)c2ccccc2oc1=O,inactive
14,CC(=O)CC(c1ccc([N+](=O)[O-])cc1)c1c(O)c2ccccc2oc1=O (stereo not given),inactive
15,CC(=O)[C@@]1(O)CC[C@H]2[C@@H]3C[C@H](C)C4=CC(=O)C=C[C@]4(C)[C@@]3(F)[C@@H](O)C[C@@]21C,inactive
16,N[C@@H](Cc1cc(I)c(Oc2ccc(O)c(I)c2)c(I)c1)C(=O)O,inactive

row,Structure (SMILES),Potency
1,C[C@](O)(CS(=O)(=O)c1ccc(F)cc1)C(=O)Nc1ccc(C#N)c(C(F)(F)F)c1,inactive
2,CC1(C)O[C@@H]2C[C@H]3[C@@H]4CCC5=CC(=O)C=C[C@]5(C)[C@@H]4[C@@H](O)C[C@]3(C)[C@]2(C(=O)CO)O1,inactive
3,CN(C)CCN(Cc1ccsc1)c1ccccn1,inactive
4,CCOC(=O)[C@H](CCc1ccccc1)N[C@H]1CCCN2CCC[C@@H](C(=O)O)N2C1=O,inactive
5,CC(C)=CCC/C(C)=C/CO,inactive
6,CCCCCCCCCCCCOCCO,inactive
7,CCN(CC)CCNC(=O)c1ccc(N)cc1,inactive
8,Nc1ccn([C@@H]2CS[C@H](CO)O2)c(=O)n1,inactive
9,O=S(=O)(O)c1ccc2nc(-c3ccccc3)[nH]c2c1,inactive
10,C[N+]1(C)CCCC(OC(=O)C(O)(c2ccccc2)c2ccccc2)C1 (stereo not given),inactive
11,CN=C(NC#N)NCCSCc1nc[nH]c1C,inactive
12,CCc1cc(C(N)=S)ccn1,inactive
13,Nc1ccc(S(=O)(=O)Nc2ccccn2)cc1,inactive
14,CC(CSC(=O)c1ccccc1)C(=O)N1C[C@@H](Sc2ccccc2)C[C@H]1C(=O)O (stereo not given in full),inactive
15,COc1ccc(NS(=O)(=O)c2ccc(N)cc2)nn1,inactive
16,Cc1oc(=O)oc1CN1CCN(c2cc3c(cc2F)c(=O)c(C(=O)O)c2n3C(C)S2)CC1 (stereo not given),inactive
